Laboratory results reported in PubChem BioAssay AID1159580 (chemical genetic matrix, 2015).
Screen size: about 5,500 compounds; about 2,000 (36%) were called active. About 18% were inconclusive and are not listed. No stated cut-off is given here; in the data, active means normalized growth mostly below about 0.91 (no sharp cut-off); inconclusive means no clear call, values can overlap the other calls; inactive means mostly above about 0.92. This is one part of the list.

Experiment: chemical genetic growth profiling, strain panel (AID 1159580);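 further: tested at 20 µM; growth read once vehicle control cultures reached saturation at 30 °C; 1 = growth at the plate median or of vehicle wells; lower values mean less growth of the strain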
Settings: S. cerevisiae deletion strains, growth OD

Measured: normalized growth

CCCCC/C=C\CC(O)/C=C/c1cccc(CC(O)CCCCO)n1 (centres undefined)
inactive: locus YAL013W, strain DEP1, hits give low values 1.03 | locus YAL040C, strain CLN3, hits give low values 0.995 | locus YCL061C, strain MRC1 (second series), hits give low values 0.996 | locus YDR150W, strain NUM1, hits give low values 1 | locus YDR363W, strain ESC2, hits give low values 1.01 | locus YER002W, strain NOP16, hits give low values 0.982 | locus YMR307W, strain GAS1, hits give low values 1.01 | locus YNL153C, strain GIM3, hits give low values 1 | locus YNL175C, strain NOP13, hits give low values 0.985 | locus YNL197C, strain WHI3, hits give low values 0.974 | locus YNL224C, strain SQS1, hits give low values 0.975 | locus YNL322C, strain KRE1, hits give low values 1.01 | locus YOR083W, strain WHI5 (second series), hits give low values 0.991 | locus YPL241C, strain CIN2, hits give low values 0.995
